Bioassay records: PubChem BioAssay, National Center for Advancing Translational Sciences (NCATS)
An excerpt weighted towards active compounds, which were near 2.4% of everything screened.
Pol beta inh: inhibitors of human DNA polymerase beta; P06746; Pol beta primer extension/strand displacement, fluorescence kinetic; Potency, µM (highest dose often 114 µM), for inactives: top-dose activity change, negative = inhibition, hits mostly inhibitors; 340,000 tested, 1.3% active; note: % is set by controls: 0 for no effect and ±100 for the full control effect
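Human Pol beta at 10 nM; strand-displacement substrate 50 nM final. Compound exposure 15 min at room temperature before start, reaction 10 min at room temperature.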
Pol eta inh: DNA polymerase eta (human) inhibition; Q9Y253; 390,000 tested, 1.2% active; Potency, µM (top dose mostly 114 µM), inactives show at the highest dose activity change, negative = inhibition, hits mostly inhibitors; recombinant Pol eta, fluorescent DNA replication assay; note: % is set by controls: 0 for no effect and ±100 for the full control effect
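Pol eta (10 nM) was preincubated with compounds for 15 min at room temperature, after which fluorescent replication substrate (50 nM final) was added to start the reaction. Fluorescence was read kinetically at 0 and 10 min.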
Pol iota inh: blocks human DNA polymerase iota activity; Pol iota fluorescent replication assay, 10 min; Potency, µM (top dose mostly 115 µM), inactives show at the highest dose activity, negative = inhibition, hits mostly inhibitors; 390,000 tested, 1% active
Target sequence (Q9UNA4 whole entry, looked up): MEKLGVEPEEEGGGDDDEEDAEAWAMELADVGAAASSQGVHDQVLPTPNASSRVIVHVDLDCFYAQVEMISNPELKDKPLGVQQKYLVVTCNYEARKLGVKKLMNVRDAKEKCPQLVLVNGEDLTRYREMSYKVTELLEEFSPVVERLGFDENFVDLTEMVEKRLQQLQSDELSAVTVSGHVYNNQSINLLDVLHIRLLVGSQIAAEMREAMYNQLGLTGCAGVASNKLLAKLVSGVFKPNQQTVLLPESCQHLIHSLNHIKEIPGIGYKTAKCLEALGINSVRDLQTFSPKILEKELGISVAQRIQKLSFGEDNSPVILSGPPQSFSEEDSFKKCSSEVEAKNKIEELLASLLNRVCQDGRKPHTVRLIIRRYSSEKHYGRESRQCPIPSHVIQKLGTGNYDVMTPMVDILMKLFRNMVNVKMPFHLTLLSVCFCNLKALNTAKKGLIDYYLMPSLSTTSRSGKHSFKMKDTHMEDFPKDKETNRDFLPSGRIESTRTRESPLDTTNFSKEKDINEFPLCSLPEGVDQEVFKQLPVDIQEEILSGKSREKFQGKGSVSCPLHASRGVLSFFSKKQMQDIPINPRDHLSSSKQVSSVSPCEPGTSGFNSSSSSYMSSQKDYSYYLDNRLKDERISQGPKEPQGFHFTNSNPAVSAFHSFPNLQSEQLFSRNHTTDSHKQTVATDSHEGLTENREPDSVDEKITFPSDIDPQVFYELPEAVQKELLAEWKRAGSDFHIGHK
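Fluorescent replication assay read twice, at 0 min and 10 min after adding 50 nM (final) substrate. Enzyme (10 nM) and compounds were first incubated 15 min at room temperature; enzyme-free buffer wells were negative controls.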
POLK inh: blocks human DNA polymerase kappa activity; AID 588579; 400,000 tested, 0.53% active; purified Pol kappa, fluorescent DNA synthesis assay, 10 min; Potency, µM (titrated, usually from 107 µM), for inactives: top-dose activity, negative = inhibition, hits mostly inhibitors; Q9UBT6; note: % is set by controls: 0 for no effect and ±100 for the full control effect
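Readout: fluorescence, taken kinetically at 0 and 10 min. Conditions: 10 nM Pol kappa, 15 min RT compound preincubation, 50 nM substrate final. Controls: enzyme-free buffer wells.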
WRN inhibitor: inhibitors of human WRN helicase; Q14191; WRN helicase unwinding, fluorescent forked duplex, kinetic; Potency, µM (doses to about 114 µM), for inactives: at the top dose activity change, negative = inhibition, hits mostly inhibitors; 360,000 tested, 0.46% active; note: % is set by controls: 0 for no effect and ±100 for the full control effect; nearly all actives have a fitted effect of over 55% in size
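WRN at 20 nM final was preincubated with compound for 15 min at room temperature; reaction started with 100 nM forked duplex oligonucleotide carrying fluorophore and quencher plus 2 mM ATP (final). Unwinding followed kinetically by red fluorescence (ex 525/em 598 nm).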
FEN1 inh: inhibitors of human flap endonuclease 1; P39748; Recombinant FEN1 flap cleavage, fluorescence, 15 min; Potency, µM (series often up to 114 µM), for the others: at the highest dose activity change, negative = inhibition, most hits filed as inhibitors; 390,000 tested, 0.35% active; AID 588795; note: % is set by controls: 0 for no effect and ±100 for the full control effect; nearly all actives have a fitted effect of over 65% in size
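Read-out was taken twice, immediately and after 15 min, following addition of 50 nM substrate to 10 nM FEN1 that had sat with test compound for 15 min at room temperature. Curves came from a four-parameter Hill model.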
* = called active by the depositor; [ ] = remark or other dose. Calls come from the whole dose curve; as a rule, active = well fitted curve in the direction sought with a large enough effect; inconclusive = small, poorly fitted or top-dose-only effect, or another doubt; inactive = no such curve, though single readings can be large; an effect the other way counts as inactive or inconclusive. Potency is the fitted concentration of half-maximal effect.

`Cc1cc(=O)cc2oc3cc(N)c(-c4c(C)cc(O)cc4O)c(C)c3nc1-2` gave POLK inh 4.47µM*.
O=C(COC(=O)c1ccc([N+](=O)[O-])s1)Nc1ccc(F)cc1 was read as Pol eta inh inconclusive, Pol iota inh inconclusive, POLK inh -25.2%, WRN inhibitor 27.4% and FEN1 inh -17.0%.
`Cc1cc(C(=O)Cn2ncc(Cl)c(Cl)c2=O)c(C)n1CC(F)(F)F` gave Pol beta inh -3.7%, Pol eta inh 22.4µM*, Pol iota inh inconclusive, POLK inh -31.1%, WRN inhibitor -24.2% and FEN1 inh -4.3%.
For Cc1ccc(C)c(N2CCN(C(=O)C3CCN(S(=O)(=O)c4cn(C)cn4)CC3)CC2)c1 the results were Pol beta inh -6.5%, Pol eta inh -5.8%, Pol iota inh 5.3%, POLK inh -7.6%[60.1 µM] and FEN1 inh -0.2%.
COc1ccc(C2CC(c3ccccc3)Oc3ccc(OC)cc32)cc1 (stereo not given) was read as Pol iota inh -22.7%, POLK inh -9.1% and FEN1 inh -1.1%.
Cc1cc(=O)n2[nH]c(-c3ccc(F)cc3)cc2n1 was read as Pol beta inh 3.6%, Pol eta inh -1.5%, Pol iota inh 9.6%, POLK inh -9.6%, WRN inhibitor -8.2% and FEN1 inh -1.9%.
For CS(=O)(=O)Nc1cccc(-c2cc(Nc3ccccc3)ncn2)c1 the results were POLK inh 2.5%[60.1 µM].
`CCC(/C=C1\Sc2ccc(OC)cc2N1CCO)=C\c1sc2ccc(OC)cc2[n+]1CCO` gave Pol beta inh 22.4µM*, Pol eta inh 14.1µM*, Pol iota inh inconclusive, POLK inh inconclusive, WRN inhibitor 50.1µM* and FEN1 inh 35.5µM*.
Screening Cc1cc(C)cc(OCC(=O)NCc2nc(-c3ccccc3)no2)c1 returned Pol beta inh -29.5%, Pol eta inh -7.7%, Pol iota inh 89.1µM*, POLK inh -10.3%, WRN inhibitor -6.0% and FEN1 inh -5.1%.
CC(CCc1ccccc1)NC(=O)Cn1ncc2c3ccccc3n(Cc3cccc(Cl)c3)c2c1=O (stereo not given) was read as Pol beta inh 17.8µM*, Pol eta inh inconclusive, Pol iota inh inconclusive, POLK inh -24.5% and FEN1 inh 13.6%.
CCOc1ccccc1NC(=O)CSC1=Nc2ccccc2C2=NC(CC(=O)NC3CCCCC3)C(=O)N12 (stereo not given) was read as Pol beta inh -0.6%, Pol eta inh -9.1%, Pol iota inh 8.6%, POLK inh -3.5% and FEN1 inh 8.9%.
COc1ccc(C(=O)Nc2c(N)nc(SCC(=O)Nc3ccc(NC(C)=O)cc3)[nH]c2=O)cc1 was read as Pol beta inh 35.5µM*, Pol eta inh inconclusive, Pol iota inh 79.4µM*, POLK inh inconclusive, WRN inhibitor -29.4% and FEN1 inh -2.7%.
For COc1cc(C(c2c(C)[nH][nH]c2=O)c2c(C)[nH][nH]c2=O)ccc1OS(=O)(=O)c1ccc(C)cc1 the results were Pol beta inh -10.4%, Pol eta inh -3.2%, Pol iota inh 3.55µM*, POLK inh -7.3%, WRN inhibitor -11.4% and FEN1 inh -14.7%.
`CCOc1cccc2cc(-c3nnc(NCc4ccc5c(c4)OCO5)s3)c(=O)oc12` gave Pol beta inh inconclusive, Pol eta inh 3.98µM*, Pol iota inh 9.6%, POLK inh -7.3%, WRN inhibitor -1.6% and FEN1 inh 7.7%.
`Cc1ccccc1NC(=O)c1c(NC(=O)C(F)(F)F)sc2c1CCCCC2` gave Pol beta inh inconclusive, Pol eta inh -28.7%, Pol iota inh 10.1%, POLK inh -3.7% and FEN1 inh -12.0%.
O=C(/C=C/c1ccc2c(c1)OCO2)c1ccc(O)cc1O was read as Pol eta inh -24.6%, Pol iota inh inconclusive, POLK inh -2.0%, WRN inhibitor -11.1% and FEN1 inh 1.2%.
COCCNC(=O)CCCn1c(SCC(=O)Nc2cccc(C)c2)nc2c(sc3ccccc32)c1=O was read as Pol beta inh 1.0%, Pol eta inh 21.8%, Pol iota inh 17.8%, POLK inh -9.1% and FEN1 inh 6.2%.
`CC(C)N1CCN(Cc2cccc(-c3ccco3)c2)CC1CCO` (stereo not given) gave Pol beta inh 10µM*, Pol eta inh -19.6%, Pol iota inh 41.2%, POLK inh -6.8%, WRN inhibitor 0.0% and FEN1 inh -5.9%.
CC(=O)n1cc(N(C(=O)CCl)c2ccc([N+](=O)[O-])cc2)c2ccccc21 was read as Pol beta inh -11.3%, Pol eta inh 39.8µM*, Pol iota inh inconclusive, POLK inh -0.7%, WRN inhibitor -9.1% and FEN1 inh -1.1%.
For O=C(Nc1ccccc1)c1nc[nH]c1C(=O)NCCN(CCNC(=O)c1[nH]cnc1C(=O)Nc1ccccc1)CCNC(=O)c1[nH]cnc1C(=O)Nc1ccccc1 the results were Pol eta inh -9.0%, Pol iota inh 79.4µM*, POLK inh -31.7%, WRN inhibitor -11.2% and FEN1 inh 6.0%.
For CC1CCCN(C(=S)SCC(=O)c2cc(Br)cc(Br)c2O)C1 (stereo not given) the results were Pol beta inh 15.8µM*, Pol eta inh -16.8%, Pol iota inh 22.4µM*, POLK inh 25.1µM*, WRN inhibitor 89.1µM* and FEN1 inh 50.1µM*.
For CCCCNC(=O)COC(=O)c1c2c(nc3ccccc13)/C(=C\c1cccs1)CC2 the results were Pol eta inh inconclusive, Pol iota inh inconclusive, POLK inh inconclusive, WRN inhibitor 1.0%[11.6 µM] and FEN1 inh 3.9%.
Screening C=CCn1c(SCC(=O)N2CCOCC2)nc2scc(-c3ccco3)c2c1=O returned Pol beta inh 28.2µM*, Pol eta inh 31.6µM*, Pol iota inh 15.8µM*, POLK inh inconclusive, WRN inhibitor 56.2µM* and FEN1 inh inconclusive.
Screening CC(C)CCn1c(=O)c2cccnc2n(CC(=O)Nc2ccc(F)cc2)c1=O returned Pol beta inh -1.2%, Pol eta inh -10.4%, Pol iota inh 5.0%, POLK inh 1.8% and FEN1 inh 14.6%.
Screening C=C1[C@@H](O)[C@H](CC(C)C)N(Cc2ccccc2Br)S1(=O)=O returned Pol eta inh 50.1µM*, Pol iota inh 1.6%, POLK inh 6.2%, WRN inhibitor -1.5% and FEN1 inh -6.0%.
Screening CCc1ccc(NC(=O)CSc2ncc(S(=O)(=O)c3cc(C)ccc3C)c(=O)[nH]2)cc1 returned Pol beta inh 6.7%, Pol eta inh 1.7%, Pol iota inh inconclusive, POLK inh -5.7% and FEN1 inh -5.3%.
CCS(=O)(=O)c1cccc(C(=O)Nc2ccc(-c3nc4ccccc4s3)c(O)c2)c1 was read as Pol beta inh 20µM*, Pol eta inh inconclusive, Pol iota inh inconclusive, POLK inh -4.6%[60.1 µM] and FEN1 inh -13.9%.
`CCc1nnc(SCc2nc(-c3ccccc3)oc2C)c2cc3sccc3n12` gave Pol beta inh -3.5%, Pol eta inh -2.6%, Pol iota inh 9.9%, POLK inh 3.0% and FEN1 inh -4.2%.
